Laboratory results reported in PubChem BioAssay AID2326 (National Center for Advancing Translational Sciences (NCATS), 2010).
Screen size: about 270,000 compounds; about 1,100 (0.41%) were called active. Roughly 3% stayed inconclusive and do not appear here. Many of the other results were omitted from the sample, so actives are more common in it than they were. Unmarked numbers belong to inactive results. Calls come from the whole dose curve.

Assay: qHTS Assay for Inhibitors of Influenza NS1 Protein Function; note: actives are rising curves; nearly all actives have a fitted effect of over 50% in size
Details: series mostly up to 46.1 µM; activity, positive = more growth: at the top concentration
Description: NIH Chemical Genomics Center [NCGC]
NIH Molecular Libraries Probe Centers Network [MLPCN]
Assay Submitter (PI): Daniel Engel
Influenza is a world-wide public health problem and emerging forms of the virus have the potential to cause a pandemic of equal or greater magnitude to the outbreaks recorded in 1918, 1957 or 1968. Vaccine development is proceeding and there also exist two classes of anti-influenza compounds. However these therapeutic modalities are neither fully effective nor widely enough available to fulfill global needs. In addition their potential usefulness against newly emergent strains is not known. Efforts are needed to develop novel agents against influenza virus, including broad-spectrum agents. Identification of small molecules that inhibit NS1 function either directly or by interfering with specific cellular pathways may be a key to increasing our defense against the virus.
We have miniaturized and optimized a cell based assay in which NS1 from influenza A is expressed in the budding yeast S. cerevisiae. NS1 is a multi-functional protein that counters the host innate immune response and facilitates viral versus cellular gene expression. Expression of NS1 causes a pronounced slow growth phenotype in yeast due to its intrinsic molecular activities. Small molecules that suppress the slow growth phenotype can be identified by a straightforward growth recovery assay using optical density (OD) as the measurement. The same yeast strain not expressing NS1 was used as positive control in the yeast growth recovery assay.
The yeast S. cerevisiae control and NS1 expressing cells were kindly supplied by laboratory of Dr. Daniel Engel, University of Virginia. Yeast starter cultures were stored in single use aliquots at -80C.
1. Yeast culture medium per liter: 1.2 g Yeast Nitrogen Base (w/out amino acids and Ammonium Sulphate), 5.0g Ammonium Sulphate, 0.77g -URA DO (drop-out) Supplement, adjust pH to 6.0. Adjust to 2% glucose prior to inoculating with yeast.
2. Yeast assay medium: 1.2 g Yeast Nitrogen Base (w/out amino acids and Ammonium Sulphate), 5.0g Ammonium Sulphate, 0.77g -URA DO (drop-out) Supplement, adjust pH to 6.0. Adjust to 2% D-galactose prior to inoculating with yeast.
1. Inoculate 100 mls of yeast culture medium with 1 ml of frozen yeast aliquote. Incubate overnight at 30C, 250RPM.
2. Harvest overnight culture at 4000 RPM and wash pellet with 15 mls H2O 3x.
3. Re-suspend washed pellet in 10 mls of yeast assay medium.
4. Prepare a 1:100 dilution of re-suspended culture in yeast assay medium.
5. Dispense 3.5 ul per well of reagents in step 4 in columns 2-48 in a black clear bottom 1536 well plate.
6. Dispense 3.5 ul per well of yeast assay medium in column 1 only.
7. Transfer 23 nl of compound per well.
8. Dispense 3.5 ul per well of yeast assay medium in columns 1-48.
9. Read plate using Viewlux protocol for optical density 600 (OD600) using excitation filter 600nm.
Potency is the fitted concentration of half-maximal effect.

| Compound | activity, positive = more growth [%] | Potency |
| --- | --- | --- |
| O=C(Nc1ccccc1)c1ccc2c(c1)OCCCO2 | -89.8 | – |
| Cc1ccc(NC(=S)NCCc2ccc(Cl)cc2)c(C)c1 | -44.7 | – |
| O=C(N/N=C\c1cc2c(cc1Cl)OCO2)c1ccc(Br)s1 | -1.29 | – |
| CC1(C(=O)NNC(=S)NCC2CCCO2)CC1(Cl)Cl (stereo not drawn) | -1.43 | – |
| Clc1ccccc1CSc1nnc(-c2ccco2)c(-c2ccco2)n1 | 10.7 | – |
| COc1ccc(C(C(=O)NC2CCCCC2)N(C(=O)Cc2c[nH]c3ccccc23)c2ccccc2)cc1OC (stereo not drawn) | – | 11.2 µM (active) |
| O=C(CCS(=O)(=O)c1ccccc1)Nc1nc2c(s1)CCCC2 | -11.9 | – |
| O=C(CC(n1cncn1)C(Cl)(Cl)Cl)c1ccc([N+](=O)[O-])cc1 (stereo not drawn) | -84.2 | – |
| O=C(Nc1ccc(C2CC2(Cl)Cl)cc1)c1cccc([N+](=O)[O-])c1 (stereo not drawn) | -29.5 | – |
| Cc1nc2c(c(=O)n1Cc1ccco1)c1nc3ccccc3nc1n2Cc1ccccc1 | 3.74 | – |
| O=C(Cc1ccc(Cl)cc1)NC(=S)Nc1ccccc1O | 5.46 | – |
| Cc1ccc(N(Cc2cc(=O)[nH]c3ccccc23)C(=O)CCl)cc1 | 2.46 | – |
| O=C(CCCN1C(=O)/C(=C/c2cccs2)SC1=S)Nc1ccc(O)cc1 | -5.71 | – |
| COCc1nc2ccccc2n1Cc1ccccc1Br | – | 2.82 µM (active) |
| O=c1[nH]nc(CSCc2ccccc2Cl)[nH]1 | -9.59 | – |
| CCOc1cc(CO)ccc1OCC(=O)N1CCCCC1 | 3.05 | – |
| Cc1ccc(-c2ccc(=O)n(CC(=O)NCCCN3CCCCC3)n2)cc1 | – | 3.55 µM (active) |
| COc1ccccc1NC(=O)C1CCN(C(=O)c2ccc(C(C)(C)C)cc2)CC1 | 3.23 | – |
| COc1ccc(-c2nc(CS(=O)CC(=O)NCc3ccccn3)c(C)o2)cc1 (stereo not drawn) | – | 14.1 µM (active) |
| CC1CCN(C2=NC(=O)/C(=C/c3ccc(O)cc3)S2)CC1 | 15 | – |
| COc1ccccc1-c1noc(CSc2nc(C)cc(=O)[nH]2)n1 | 1.14 | – |
| COc1ccc(C=C(C#N)C#N)c(CSc2ccccn2)c1 | -3.49 | – |
| CCCCNC(=O)CSc1nc2n[nH]c(C)c2c(=N)n1-c1cccc(Cl)c1C | 9.85 | – |
| Cc1cc(C)c(S(=O)(=O)Nc2c(C)n(C)n(-c3ccccc3)c2=O)cc1[N+](=O)[O-] | -4.82 | – |
| COC(=O)c1c(NC(=O)c2cccs2)sc2c1CCCC2 | – | 2.24 µM (active) |
| Clc1c(OCCCn2ccnc2)ccc2ccccc12 | -92.1 | – |
| Cc1ccc(SCC(=O)c2sc(-c3ccccc3)nc2C)cc1 | -13.1 | – |

| Compound | activity, positive = more growth [%] | Potency |
| --- | --- | --- |
| CN(C)c1ccc(/C=C/C(=O)c2ccc(C(C)(C)C)cc2)cc1[N+](=O)[O-] | – | 12.6 µM (active) |
| O=C(COc1ccc(Cl)cc1Cl)N/N=C/c1ccccn1 | -55.6 | – |
| O=C(/C=C/c1ccco1)NC(=S)Nc1ccccc1Br | 13.4 | – |
| Cc1ccccc1C(OCC(O)CN1CCCCC1CCO)c1ccccc1 (stereo not drawn) | – | 4.47 µM (active) |
| Cc1cc(C)c(SCCc2ccncc2)c(C)c1 | -40.4 | – |
| Cc1cccnc1CC(C)NC(=O)c1cc(COc2cncc(Cl)c2)on1 (stereo not drawn) | -7.9 | – |
| NC(=O)CSC1=Nc2ccccc2C2=NC(CCC(=O)NCc3ccc(F)cc3)C(=O)N12 (stereo not drawn) | -1.66 | – |
| Cc1cc2cc(CNC(=O)c3ccc(S(=O)(=O)N4CCOCC4)cc3)ccc2[nH]1 | -8.99 | – |
| COc1cccc(OCc2cc(C(=O)N3CCN(C(=O)c4ccco4)CC3)no2)c1 | -6.93 | – |
| COc1ccc2[nH]c(C(=O)N/N=C/c3cc(OC)c(OC)c(OC)c3)cc2c1 | -2.63 | – |
| CCCc1[nH]nc2c1C(C1CC=CCC1)C(C#N)=C(N)O2 (stereo not drawn) | 6.91 | – |
| COC(=O)CN1C(=O)C(C)(C)Oc2ccc(C(=O)Nc3cccc(OC)c3)cc21 | -9.9 | – |
| O=C(N/N=C/c1cccc(OCc2ccccc2)c1)c1ccc(Br)o1 | -38.4 | – |
| CC(C)OCC(O)CN1CCN(C(c2ccccc2)c2ccccc2)CC1 (stereo not drawn) | 0.765 | – |
| Cc1ccc(CNC(=O)C(=O)c2cn(CC(=O)N3CCCC3)c3ccccc23)cc1 | 1.2 | – |
| COc1ccc(C(=O)CC(=O)C(=O)Nc2cc([N+](=O)[O-])ccc2OC)cc1 | 8.6 | – |
| COc1cccc(OC)c1C(=O)Nc1nnc(C(C)C)s1 | – | 3.98 µM (active) |
| O=C(NCCCN1CCOCC1)c1ccc2c(c1)N(Cc1cccc(F)c1)C(=O)c1ccccc1S2 | 2.04 | – |
| O=C(CSc1ccc(-c2ccccn2)nn1)Nc1ccccc1 | -103 | – |
| COc1ccc(Nc2ncnc3ccc(Br)cc23)c(OC)c1 | -47.8 | – |
| CCOC(=O)CC1(NC(=O)c2cc(COc3cncc(Cl)c3)on2)CCCCC1 | -17.2 | – |
| Cc1nonc1NC(=O)c1oc2ccccc2c1C | -9.93 | – |
| COc1ccc(S(=O)(=O)Nc2c(C)n(C)n(-c3ccccc3)c2=O)cc1 | – | 3.98 µM (active) |
| O=C(O)CC(CC(=O)N1CCOCC1)c1ccccc1 (stereo not drawn) | 4.06 | – |
| COc1ccc(C2CC(c3cccs3)=NN2C(=O)COC(=O)c2cc3ccccc3cc2O)cc1OC (stereo not drawn) | 24.1 | – |
| Cn1c(CSCC(=O)Nc2ccccc2)nnc1SCc1ccccc1 | -3.56 | – |
